Shiga toxin inh = blocks Shiga toxin action in Vero cells | 290,000 tested, 9.2% active | AID 2315 | inhibition, % at 38.7 µM | Vero cells, Shiga toxin protein synthesis inhibition reporter; in the data active = inhibition mostly above about 28%, no sharp cut-off; inactive = mostly below about 43%; note: 0% is about no effect
CHX counter = counter-screen for Shiga toxin inhibitors: cycloheximide protein synthesis inhibition | cell reporter, cycloheximide protein synthesis inhibition counterscreen | max response, % | 300,000 tested, 12% active | AID 2314; in the data active = max response mostly above about 13%, no sharp cut-off; inactive = mostly below about 14%; note: read at 38.3 µM for the half of the compounds with a filed dose; 0% is about no effect
NS1 function inh = influenza NS1 inhibition | Potency, µM (doses to about 46.1 µM), without a hit: at the top dose activity, positive = more growth | 270,000 tested, 0.4% active; calls by dose curve; note: potency is the fitted concentration of half-maximal effect; actives are rising curves; nearly all actives have a fitted effect of over 50% in size
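In this qHTS, NS1 from influenza A is expressed in budding yeast, where it slows growth. Cells are switched from glucose to 2% galactose medium (pH 6.0, -URA), treated with compound, and growth recovery is read at OD600.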
LmPK inh = inhibitors of Leishmania mexicana pyruvate kinase | Q27686 | purified LmPK, Kinase-Glo ATP luminescence, 1 h | Potency, µM (doses to about 57.5 µM), for inactives: at the highest dose activity change, negative = inhibition, hits mostly inhibitors | 290,000 tested, 0.37% active; note: potency is the fitted concentration of half-maximal effect; % is set by controls: 0 for no effect and ±100 for the full control effect
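Pyruvate kinase activity monitored as ATP production (luciferase luminescence). Conditions: 0.1 nM enzyme, 0.5 mM PEP, 0.1 mM ADP, 1 h, RT; normalized against uninhibited and no-enzyme wells.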
FBPA Giardia inh = Giardia lamblia aldolase inhibition; A8B2U2; purified Giardia FBPA; Potency, µM (doses to about 59.6 µM), without a hit: at the top dose activity, negative = inhibition, usual class: inhibitors; 290,000 tested, 0.71% active; note: potency is the fitted concentration of half-maximal effect; % is set by controls: 0 for no effect and ±100 for the full control effect; nearly all actives have a fitted effect of over 55% in size
Target sequence (A8B2U2 whole entry, looked up): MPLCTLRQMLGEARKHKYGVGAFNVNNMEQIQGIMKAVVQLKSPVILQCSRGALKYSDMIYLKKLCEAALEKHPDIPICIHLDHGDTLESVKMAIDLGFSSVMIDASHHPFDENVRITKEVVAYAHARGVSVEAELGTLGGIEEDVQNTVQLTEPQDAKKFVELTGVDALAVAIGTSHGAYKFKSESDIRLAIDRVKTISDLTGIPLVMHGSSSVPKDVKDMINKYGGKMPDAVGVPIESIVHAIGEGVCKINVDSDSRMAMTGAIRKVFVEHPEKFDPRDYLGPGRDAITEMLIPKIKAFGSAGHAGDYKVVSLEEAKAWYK
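40 nM FBPA preincubated 10 min at RT with compound (up to 57.5 uM final), then substrate plus GAPDH/TPI/NAD/arsenate coupling and diaphorase/resazurin added. Fluorescence read after 20 min at RT, 525/598 nm.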
* marks the source's active call; other numbers are inactive results; ? = inconclusive; · = not tested or not shown; + = active, no number; [ ] = dose if it differs, or a comment. Most compounds without a hit are left out; they make up all but 14% or so of the library. Unless noted, calls come from the whole dose curve; as a rule, active = well fitted curve in the direction sought with a large enough effect; inconclusive = small, poorly fitted or top-dose-only effect, or another doubt; inactive = no such curve, though single readings can be large; an effect the other way counts as inactive or inconclusive.

SMILES	Shiga toxin inh	CHX counter	NS1 function inh	LmPK inh	FBPA Giardia inh
COC(=O)c1nn(-c2ccc3c(c2)CCN3C(C)=O)cc1O	-36	-11	3%	10µM*	·
CC(C)C(NC(=O)CSc1ccc(Cl)cc1)C(C)C	-3	-9	-15%	10%	-4%
O=C(Cc1ccc2c(c1)CCCC2)Nc1ccc2ccccc2c1	+	43*	-11%	2%	-19%
Cn1c(=O)c(/C=C/c2ccc(F)cc2)nc2ccccc21	75*	36*	-2%	-3%	-5%
C=CCOc1c(Br)cc(CNc2ccc(NC(=O)C(C)C)c(OC)c2)cc1OCC	10	34*	5%	3%	8.9µM*
Cc1ccc(S(=O)(=O)NC(C)(C)CN2CCCCC2)cc1	-1	-1	-1%	1%	9%
Clc1ccc(CSc2nnc(-c3ccc4c(c3)OCO4)o2)cc1	-8	1	-64%	-1%	8%
COc1ccc2ccc3c(c2c1)N=CC1(O3)N(C)c2ccccc2C1(C)C (centres undefined)	34*	10	-27%	0%	?
COc1ccccc1-n1c(-c2cccnc2)n[nH]c1=S	-1	-2	6%	14µM*	-29%
Cc1nc2ccc(C(=O)Nc3ccccc3Cl)cc2s1	118*	50*	-37%	-6%	1%
O=C(Nc1ccn(-c2ccccc2)n1)c1ccc(Cl)cc1	106*	45*	-9%	-1%	-8%
Cc1ccc(/C([O-])=C(/C(=S)NCc2ccco2)[n+]2ccccc2)cc1	-12	-1	4%	5%	-24%
C=CCN(CC=C)C(=S)NC(=O)Cc1cccc2ccccc12	7	4	-6%	-6%	-23%
Cc1ccc(S(=O)(=O)N(CC(=O)Nc2cccnc2)c2ccccc2C)cc1	-14	-3	-14%	-1%	-5%
C/C(=N/NC(=O)CNC(=O)C1COc2ccccc2O1)c1ccc([N+](=O)[O-])cc1 (centres undefined)	-8	-2	5%	-1%	3%
O=C(NCCNC(=O)c1ccc(Cl)cc1Cl)c1cnccn1	-5	-2	7%	1%	1%
Cc1ccc2oc(C(=O)NCc3ccc4c(c3)OCO4)c(C)c2c1	2	24*	-124%	-1%	-6%
CCc1nnc(NC(=O)CCC(=O)N2CCN(c3cc(Cl)ccc3C)CC2)s1	-4	-11	4%	-1%	·
Cc1ccc(S(=O)(=O)N2CCc3nc(-c4ccccc4)c4c(c3C2)CO[C@@H](C)C4)cc1	·	·	·	-5%[11.5 µM]	-1%[12.9 µM]
CN(C)c1c(F)cc(C(=O)NCc2ccccc2)cc1F	5	20*	-4%	-1%	5%
c1cncc(-c2noc(CC3CCCCC3)n2)c1	55*	41*	-7%	0%	3%
O=C(COc1ccc(Br)cc1)N1CCc2ccccc2C1	24	10	-49%	3%	-7%
Cc1cccc(NC(=O)NNC(=O)c2cc3occc3[nH]2)c1C	-4	12	2%	-1%	·
CCCCc1nc2cc(C(=O)N3CCNC(=O)C3CC(=O)OC)ccc2o1 (centres undefined)	8	15*	6%	-1%	5%
Cc1[nH]c2ccccc2c1SCc1n[nH]c(=S)n1C	6	0	?	7.9µM*	-11%
SMILES	Shiga toxin inh	CHX counter	NS1 function inh	LmPK inh	FBPA Giardia inh
Nn1cnnc1SCC(=O)Nc1ccc2c(c1)OCCO2	14	12*	4%	7%	-2%
CCCC(=O)OC1(C(=O)CO)CCC2C3CCC4=CC(=O)CCC4(C)C3C(O)CC21C (centres undefined)	11	2	·	·	8%
CCOC(=O)C1CCN(S(=O)(=O)c2ccc3c(c2)CC(C)N3C(=O)C2CCC2)CC1 (centres undefined)	-3	4	-24%	4%	10%
Cc1ccnc(NC(=O)Cn2cc([N+](=O)[O-])cn2)c1	89*	43*	·	-6%	0%
COc1ccc(-n2nc(C(=O)NCC(=O)N3CC(C)CC(C)C3)c3ccccc3c2=O)cc1OC (centres undefined)	-6	-3	2%	-8%	·
CCc1ccccc1NC(=O)c1cc(-c2ccco2)on1	32	6	-31%	0%	0%
OCCN1CCN(c2nc(-c3ccccc3)c3cc(Cl)ccc3n2)CC1	-24	-6	-39%	-2%	2%
COc1ccc(/C=N/N=C(\N)c2nonc2N)cc1	44*	15	·	?	1%
O=C(c1ccccc1)c1ccc(N2CCN(C(=O)c3cccc(F)c3F)CC2)c(F)c1	20	9	-5%	-11%	·
Cc1cccc2sc(NC(=O)CCNS(=O)(=O)c3cccs3)nc12	-6	1	-6%	7%	-3%
CC(=O)c1ccc(NC(=O)CCc2nnc3ccc(N4CCC5(CC4)OCCO5)nn23)cc1	82*	47*	2%	-5%	-11%
